# Laboratory results published in article PMC8384837, “Expanding the binding specificity for RNA recognition by a PUF domain”.
# Tests used:
# Experiment in all cases: yeast three-hybrid, YBZ-1, SC-Leu-His + 0.5 mM 3-AT, 4 days
# Conditions in all cases: tags: N-Gal4 AD-HA kept; label: inside an RPR1-promoter hybrid RNA with tandem MS2 sites; ssRNA
# PUM1 PUF domain R3-MCK = PUM1 PUF domain R3-MCK (Homo sapiens, UniProt Q14671 828-1176, C935M;R936C;Q939K)
# Method in brief: (§1)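 Each repeat of the Pumilio-1 PUF domain was randomized at its three base-contacting residues, and these libraries were co-expressed from a centromeric plasmid with matching RNA elements in strain YBZ-1. After four days on SC-Leu (input) or SC-Leu-His + 0.5 mM 3-AT (selection), the repeat regions were PCR-amplified and Illumina-sequenced. The interaction score compares variant frequency between input and selection as a log change, computed in log2 with a pseudocount of 1 for absent variants.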
# PUM1 PUF domain R3-QRR = PUM1 PUF domain R3-QRR (Homo sapiens, UniProt Q14671 828-1176, C935Q;Q939R)
# Method in brief: as §1
# PUM1 PUF domain R8-MYL = PUM1 PUF domain R8-MYL (Homo sapiens, UniProt Q14671 828-1176, N1122M;Q1126L)
# Method in brief: as §1
# PUM1 PUF domain R6-DWQ = biological target: T1, PUM1 PUF domain R6-DWQ (Homo sapiens, UniProt Q14671 828-1176, N1043D;Y1044W)
# T1 sequence: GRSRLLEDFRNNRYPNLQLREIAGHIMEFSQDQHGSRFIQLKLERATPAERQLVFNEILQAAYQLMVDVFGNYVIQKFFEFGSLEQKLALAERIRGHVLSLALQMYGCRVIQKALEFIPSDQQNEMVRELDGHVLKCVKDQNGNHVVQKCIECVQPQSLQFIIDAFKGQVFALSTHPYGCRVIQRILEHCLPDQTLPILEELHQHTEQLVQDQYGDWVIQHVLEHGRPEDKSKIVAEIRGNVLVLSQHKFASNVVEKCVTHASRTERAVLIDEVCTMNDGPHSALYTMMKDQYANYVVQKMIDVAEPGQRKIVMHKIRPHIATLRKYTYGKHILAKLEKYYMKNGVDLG
# Method in brief: as §1
# PUM1 PUF domain R5-GYV = PUM1 PUF domain R5-GYV (Homo sapiens, UniProt Q14671 828-1176, C1007G;R1008Y;Q1011V)
# Method in brief: as §1
# Chain of PUM1 PUF domain R3-MCK (Q14671 828-1176 C935M/R936C/Q939K): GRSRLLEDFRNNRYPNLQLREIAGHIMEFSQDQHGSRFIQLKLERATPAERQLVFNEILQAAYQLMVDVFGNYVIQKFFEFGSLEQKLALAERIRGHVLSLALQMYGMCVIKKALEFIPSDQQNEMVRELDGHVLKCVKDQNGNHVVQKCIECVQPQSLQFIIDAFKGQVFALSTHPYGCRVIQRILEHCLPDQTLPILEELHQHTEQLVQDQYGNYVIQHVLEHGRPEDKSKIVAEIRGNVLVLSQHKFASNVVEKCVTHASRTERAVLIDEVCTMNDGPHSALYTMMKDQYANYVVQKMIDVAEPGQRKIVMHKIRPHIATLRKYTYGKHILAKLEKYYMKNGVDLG
# Chain of PUM1 PUF domain R8-MYL (Q14671 828-1176 N1122M/Q1126L): as the sequence (Q14671 828-1176 C935M/R936C/Q939K) above, with M108C, C109R, K112Q, N295M, Q299L counted along it
sequence,measurement,setting,value
GGCUAGAACUAGUGGAUCCCCCGGCGCCCGGCGGCUCGAGCCCGGGUAAGUGUAAGUAGUCUGCAUGCCGCCGGGCGCCAUGCCUGCAGGUCGACUCUAGAAAACAUG,binding signal,PUM1 PUF domain R3-MCK,4.78 log2 enrichment (interaction score)
same,binding signal,PUM1 PUF domain R3-QRR,3.94 log2 enrichment (interaction score)
GGCUAGAACUAGUGGAUCCCCCGGCGCCCGGCGGCUCGAGCCCGGGUAAGCGUAAAUAGUCUGCAUGCCGCCGGGCGCCAUGCCUGCAGGUCGACUCUAGAAAACAUG,binding signal,PUM1 PUF domain R8-MYL,2.58 log2 enrichment (interaction score)
GGCUAGAACUAGUGGAUCCCCCGGCGCCCGGCGGCUCGAGCCCGGGUAAGUGCAAAUAGUCUGCAUGCCGCCGGGCGCCAUGCCUGCAGGUCGACUCUAGAAAACAUG,binding signal,PUM1 PUF domain R6-DWQ,2.44 log2 enrichment (interaction score)
GGCUAGAACUAGUGGAUCCCCCGGCGCCCGGCGGCUCGAGCCCGGGUAAGUGUGAAUAGUCUGCAUGCCGCCGGGCGCCAUGCCUGCAGGUCGACUCUAGAAAACAUG,binding signal,PUM1 PUF domain R5-GYV,2.9 log2 enrichment (interaction score)
